Data from PubChem BioAssay.
Active and inactive are the calls of the source. Unless noted, no rule for the calls is given here.

Key:
[1] = compounds altering circadian rhythm period length – cell-based, LOPAC library, luminescence reporter (AID 2774); conditions: circadian reporter cells, at 7 µM, actives lie on both sides;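 also: values are relative to mean of DMSO wells on each plate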
[2] = test system: Hepatitis C virus NS3 helicase; assay: blockers of NS3h binding to ssDNA – biochemical, fluorescence polarization, LOPAC1280 library, primary screen (AID 687035; in the data active = inhibition above about 37%); conditions: Purified HCV NS3 helicase, Cy5-dT15 ssDNA binding fluorescence polarization; stronger effect = higher value; concentration not given here
[3] = compounds altering Cy5-DNA-NS3h complex signal – biochemical, LOPAC1280, artefact control for HCV NS3 helicase inhibitor project (AID 687037); conditions: Cy5-DNA-NS3h complex fluorescence interference counterscreen
[4] = viability loss with induced miR-34 in A549 – imaging, A549 dox-inducible miR-34, nuclei and caspase counts, primary screen (AID 1347080;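 active = compounds whose cell count with miR-34 switched on is under 0.7 times the count with it off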); conditions: A549 miR-34 inducible, Hoechst nuclei count, 48 h
[5] = blockers of cellular phospholipid synthesis – cell-based, LOPAC library, screen 4, primary screen (AID 1347384); conditions: animal cells, phospholipid biosynthesis inhibition screen; at 10 µM
[6] = galactose survival enhancers in mitochondrial complex I cybrids – cell-based, galactose medium, ATP luminescence, primary screen (AID 1645843;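 active = z-score of at least 1.8 in each of two replicates, scored against plate mean and spread of sample wells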;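 also: positive z means more ATP and so rescue of galactose-driven cybrid death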); conditions: complex I mutant cybrid cells, 72 h, stronger effect = higher value
[7] = stronger effect = lower value, cell number ratio, induced over uninduced
[8] = measured here: relative caspase fold change +Dox/-Dox
[9] = measured here: total cells with miR-34 induction, stronger effect = lower value
[10] = measured here: total cells without miR-34 induction

Row | Structure (SMILES) | period change [1] | inhibition [2] | fluorescence ratio (interference) [3] | fold change [4, 7] | fold change [4, 8] | cell count [4, 9] | cell count [4, 10] | outcome [5] | z-score [6]
1 | Nn1nnc2ccccc21 | -0.155 h (inactive) | -1% (inactive) | 1 (inactive) | 1.06 (inactive) | 1.77 | 10600 | 9990 | inactive | 0.305 (inactive)
2 | OCC1NCC(O)C(O)C1O (centres undefined) | 0.035 h (inactive) | -2% (inactive) | 1 (inactive) | 0.93 (inactive) | 1.34 | 9950 | 10700 | inactive | -0.145 (inactive)
3 | C=CC[C@H](N)C(=O)O | -0.185 h (inactive) | -3% (inactive) | 1 (inactive) | 0.944 (inactive) | 0.719 | 9830 | 10400 | inactive | 0.62 (inactive)
4 | NC(CCCP(=O)(O)O)C(=O)O (centres undefined) | 0.105 h (inactive) | -3% (inactive) | 1 (inactive) | 1.08 (inactive) | 1.92 | 10400 | 9550 | inactive | 0.21 (inactive)
5 | CCCC(=O)NCCc1c2n(c3ccc(OC)cc13)CCCc1ccccc1-2 | 0.06 h (inactive) | 0% (inactive) | 1 (inactive) | 1.08 (inactive) | 0.293 | 8600 | 7960 | inactive | -0.27 (inactive)
6 | NC(=O)c1ccccc1 | -0.185 h (inactive) | 0% (inactive) | 1 (inactive) | 0.988 (inactive) | 1.76 | 9430 | 9540 | inactive | 0.385 (inactive)
7 | NCCCCCCCCCCN | 0 h (inactive) | 2% (inactive) | 1 (inactive) | 0.948 (inactive) | 1.23 | 10300 | 10900 | inactive | -0.23 (inactive)
8 | c1ccc(CN2CCC3(CCCc4ccccc43)CC2)cc1 | 0 h (inactive) | -3% (inactive) | 1 (inactive) | 1.19 (inactive) | 0.602 | 7360 | 6160 | inactive | -1.27 (inactive)
9 | N[C@@H](CCCC(=O)O)C(=O)O | 0.11 h (inactive) | -1% (inactive) | 0.9 (inactive) | 1.05 (inactive) | 0.58 | 10400 | 9930 | inactive | 0.595 (inactive)
10 | Cc1cccc(C)c1OCC(N)C(C)C (centres undefined) | -0.08 h (inactive) | -3% (inactive) | 1 (inactive) | 1.09 (inactive) | 0.766 | 11200 | 10300 | inactive | -0.425 (inactive)
11 | NC1CCN(O)C1=O (centres undefined) | 0.11 h (inactive) | 0% (inactive) | 1 (inactive) | 0.997 (inactive) | 1.98 | 10200 | 10200 | inactive | 0.075 (inactive)
12 | NC(=O)C1=CN(C2OC(COP(=O)(O)OP(=O)(O)OC[C@H]3O[C@@H](n4cnc5c(N)ncnc54)C(OP(=O)(O)O)[C@H]3O)C(O)C2O)C=CC1 (some centres undefined) | -0.03 h (inactive) | -4% (inactive) | 1 (inactive) | 1.07 (inactive) | 1.18 | 9810 | 9130 | inactive | 1.12 (inactive)
13 | O=c1ccn([C@@H]2O[C@H](COP(=O)(O)OP(=O)(O)O)[C@@H](O)[C@H]2O)c(=O)[nH]1 | 0.165 h (inactive) | -1% (inactive) | 1 (inactive) | 0.992 (inactive) | 1.43 | 9420 | 9500 | inactive | 0.745 (inactive)
14 | CCCN(CCc1ccccc1)C1CCc2c(O)cccc2C1 (centres undefined) | 0.095 h (inactive) | -4% (inactive) | 1 (inactive) | 0.964 (inactive) | 1.22 | 5860 | 6070 | inactive | -1.21 (inactive)
15 | Cc1cccc(C2CN(C)CCc3c2cc(O)c(O)c3Cl)c1 (centres undefined) | 0.11 h (inactive) | -4% (inactive) | 1 (inactive) | 0.998 (inactive) | 1.65 | 6330 | 6340 | inactive | -1.29 (inactive)
16 | COc1cc(/C=C(\C#N)C(=O)c2ccc(O)c(O)c2)cc(I)c1O | 0.035 h (inactive) | 37% (active) | 0.9 (inactive) | 0.957 (inactive) | 1.26 | 9980 | 10400 | inactive | 0.8 (inactive)
17 | OCC1O[C@H](O)C(Cl)C(O)C1O (some centres undefined) | 0.3 h (inactive) | -1% (inactive) | 1 (inactive) | 0.973 (inactive) | 1.54 | 9780 | 10100 | inactive | -0.395 (inactive)
18 | Cn1c(=O)c2c(nc(/C=C/c3cccc(Cl)c3)n2C)n(C)c1=O | 0.15 h (inactive) | -2% (inactive) | 1 (inactive) | 1.03 (inactive) | 1.2 | 9630 | 9370 | inactive | 1.26 (inactive)

Row | Structure (SMILES) | period change [1] | inhibition [2] | fluorescence ratio (interference) [3] | fold change [4, 7] | fold change [4, 8] | cell count [4, 9] | cell count [4, 10] | outcome [5] | z-score [6]
19 | O=C(O)c1cc(=O)cc(C(=O)O)[nH]1 | -0.025 h (inactive) | 0% (inactive) | 1 (inactive) | 0.984 (inactive) | 1.62 | 10200 | 10300 | inactive | 0.285 (inactive)
20 | COc1cccc(C(=O)NCCN2CCN(c3ccc(Cl)cc3)CC2)c1 | -0.035 h (inactive) | 0% (inactive) | 1 (inactive) | 1.02 (inactive) | 1.92 | 9900 | 9720 | inactive | -0.845 (inactive)
21 | COc1ccc2c(c1)c(CC(=O)O)c(C)n2C(=O)c1ccccc1 | 0.15 h (inactive) | -2% (inactive) | 1 (inactive) | 1.07 (inactive) | 1.77 | 9380 | 8810 | inactive | 1.18 (inactive)
22 | CC(=O)SC1CC2=CC(=O)CC[C@]2(C)C2CC[C@@]3(C)C(CC[C@@]34CCC(=O)O4)C12 (some centres undefined) | 0.045 h (inactive) | -4% (inactive) | 1 (inactive) | 1.07 (inactive) | 1.82 | 7810 | 7280 | inactive | 1.24 (inactive)
23 | N[C@H](C(=O)O)[C@H]1C[C@@H]1C(=O)O | 0.045 h (inactive) | 2% (inactive) | 1 (inactive) | 0.968 (inactive) | 1.24 | 9910 | 10200 | inactive | 0.225 (inactive)
24 | Nc1nc(Cl)nc2c1ncn2[C@@H]1O[C@H](COP(=O)(O)OP(=O)(O)OP(=O)(O)O)[C@H](O)C1O (some centres undefined) | -0.055 h (inactive) | 37% (active) | 1 (inactive) | 1.14 (inactive) | 1.19 | 2920 | 2560 | inactive | 0.235 (inactive)
25 | C=CC1(C)CC(=O)C2(O)C(C)(O1)C(OC(C)=O)C(O)C1C(C)(C)CCC(O)C12C (centres undefined) | 0.345 h (inactive) | 0% (inactive) | 1.1 (inactive) | 0.994 (inactive) | 1.26 | 9840 | 9900 | inactive | -0.035 (inactive)
26 | CCCCCCCCCCCCCCSCC(=O)O | -0.08 h (inactive) | -2% (inactive) | 1 (inactive) | 0.985 (inactive) | 1.37 | 9840 | 9990 | inactive | -0.24 (inactive)
27 | Fc1ccc(C(OCCCc2cnc[nH]2)c2ccc(F)cc2)cc1 | 0.11 h (inactive) | -1% (inactive) | 1 (inactive) | 0.951 (inactive) | 0.647 | 8620 | 9060 | inactive | -1.19 (inactive)
28 | [N-]=[N+]=Nc1ccc(C(=O)CSC[C@H](NC(=O)CC[C@H](N)C(=O)O)C(=O)NCC(=O)O)cc1 | 0 h (inactive) | -5% (inactive) | 0.9 (inactive) | 0.923 (inactive) | 1.4 | 5390 | 5840 | inactive | -1.12 (inactive)
29 | CCCCOC(=O)NS(=O)(=O)c1sc(CC(C)C)cc1-c1ccc(Cn2c(CC)nc3c(C)cc(C)nc32)cc1 | -0.005 h (inactive) | -1% (inactive) | 1 (inactive) | 0.772 (inactive) | 0.69 | 4700 | 6080 | inactive | -1.28 (inactive)
30 | CC1CN(S(=O)(=O)c2cccc3cnccc23)CCN1 (centres undefined) | 0.475 h (inactive) | -6% (inactive) | 0.9 (inactive) | 1.09 (inactive) | 0.736 | 11600 | 10600 | inactive | 0.18 (inactive)
31 | CCC(=O)N1CCN(C(=O)c2ccccc2)CC1 | -0.115 h (inactive) | -1% (inactive) | 1.1 (inactive) | 0.906 (inactive) | 1.03 | 9050 | 9990 | inactive | 0.245 (inactive)
32 | N[C@H](CO)C(=O)O | -0.02 h (inactive) | -3% (inactive) | 1 (inactive) | 0.97 (inactive) | 2.63 | 10300 | 10600 | inactive | 0.31 (inactive)
33 | C=CCN1CCc2c(cc(O)c(O)c2Cl)C(c2ccccc2)C1 (centres undefined) | 0.25 h (inactive) | -4% (inactive) | 1 (inactive) | 1.02 (inactive) | 1.32 | 7830 | 7660 | inactive | -0.925 (inactive)
34 | NC1(C(=O)O)CCCCC1 | -0.115 h (inactive) | -2% (inactive) | 1 (inactive) | 0.983 (inactive) | 2.37 | 10700 | 10900 | inactive | 0.63 (inactive)
35 | CCC1(O)CC2CN(CCc3c([nH]c4ccccc34)[C@@](C(=O)OC)(c3cc4c(cc3OC)N(C=O)C3[C@]45CCN4CC=C[C@@](CC)([C@@H](OC(C)=O)[C@]3(O)C(=O)OC)[C@H]45)C2)C1 (some centres undefined) | 0.81 h (active) | 2% (inactive) | 1 (inactive) | 1.3 (inactive) | 1.29 | 1490 | 1140 | inactive | -0.935 (inactive)
36 | COc1ccc2c(c1)c(CC(=O)O)c(C)n2Cc1ccc(Cl)cc1 | 0 h (inactive) | 0% (inactive) | 1 (inactive) | 0.957 (inactive) | 1.52 | 8600 | 8990 | inactive | 2.23 (active)
